Results with a measured potency or affinity are listed apart.

These results are taken from ChEMBL document CHEMBL3988442, “University of Dundee, Small-Polar-MMV Screening Library” (2021).

The first assay deals with Protein translocase subunit SecA (Escherichia coli (strain K12)) (UniProt P10408). Description: Assay to Identify E. coli SecA ATPase Inhibitors. The format is functional. Also on record: scale not given: direction of the effect not stated beside the values. The following applies: 30 µM.
Sequence of Protein translocase subunit SecA (Escherichia coli (strain K12)) (P10408 whole entry): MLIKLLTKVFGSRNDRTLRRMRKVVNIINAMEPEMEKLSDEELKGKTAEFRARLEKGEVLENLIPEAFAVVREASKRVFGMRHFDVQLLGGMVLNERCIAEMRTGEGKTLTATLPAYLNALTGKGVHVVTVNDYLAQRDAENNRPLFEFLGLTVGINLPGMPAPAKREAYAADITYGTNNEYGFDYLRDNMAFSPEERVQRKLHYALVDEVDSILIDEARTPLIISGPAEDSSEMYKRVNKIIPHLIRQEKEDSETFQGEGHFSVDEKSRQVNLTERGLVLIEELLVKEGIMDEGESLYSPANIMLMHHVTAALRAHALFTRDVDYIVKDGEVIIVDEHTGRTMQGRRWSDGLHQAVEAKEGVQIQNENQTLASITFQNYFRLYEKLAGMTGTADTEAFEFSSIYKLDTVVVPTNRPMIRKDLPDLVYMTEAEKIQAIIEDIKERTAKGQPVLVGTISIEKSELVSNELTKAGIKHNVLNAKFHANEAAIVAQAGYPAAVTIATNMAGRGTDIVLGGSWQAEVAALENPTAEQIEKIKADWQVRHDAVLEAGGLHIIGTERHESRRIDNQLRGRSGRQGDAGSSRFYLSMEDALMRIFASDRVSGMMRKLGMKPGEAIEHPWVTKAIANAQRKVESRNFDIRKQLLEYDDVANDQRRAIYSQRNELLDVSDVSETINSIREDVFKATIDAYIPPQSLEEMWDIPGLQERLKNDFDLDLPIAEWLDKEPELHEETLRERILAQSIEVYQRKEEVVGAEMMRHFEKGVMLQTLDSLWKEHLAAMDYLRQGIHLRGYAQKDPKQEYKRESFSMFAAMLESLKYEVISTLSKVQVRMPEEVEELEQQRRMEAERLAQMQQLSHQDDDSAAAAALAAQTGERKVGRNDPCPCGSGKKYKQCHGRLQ
As for `CN1CCC/C1=N\S(=O)(=O)c1ccc(NC(=O)c2cccs2)cc1`, the Percent Effect amounted to 0.351%. On the same count and under the same terms, the figure for `CC(NC(=O)NCCCn1cncn1)c1ccccc1Cl` (stereo not given) is 0.672%. As to `Cn1cnc2c1CCN(Cc1csc(-c3ccsc3)n1)C2`, the Percent Effect was -0.725%. As for `c1ncn(CC2CCCN2Cc2cn3ccsc3n2)n1` (stereo not given), the Percent Effect is -3.52%.

Regarding `Cn1cc(C(=O)N2CCCC(Cc3nccs3)C2)cn1` (stereo not given), the Percent Effect was -2.98%. With `CCc1nc(C)c(C(=O)NCCN2CCN(C(C)=O)CC2)s1`, the Percent Effect is -2.42%. For the compound `COCCO[C@H]1CCN(C(=O)c2cc(C)on2)[C@H]1Cc1ccccc1`, the Percent Effect is -2.31%. For `O=C(NCCc1ccccc1)C1CCCN(c2ccc3nncn3n2)C1` (stereo not given), the Percent Effect was -3.44%. Still for that read-out and setting: to `CCn1cc(NC(=O)NCc2ccc(CN3CCOCC3)cc2)cn1` belongs 0.918%; to `CN(C)CCN1C(=O)CCC12CCN(C(=O)c1cccnc1)CC2`, -1.32%. Take `Cc1ccc(NC(=O)N2C[C@H]3CC[C@@H]2CN(Cc2cscn2)C3)cc1`: the Percent Effect is -8.89%.

For `Cc1cc(NC(=O)CN2CCCC2c2noc(C(C)C)n2)n(C)n1` (stereo not given), the Percent Effect is 0.91%. Regarding `CC(C)CCN(C)C(=O)c1nc(S(C)(=O)=O)n2ccccc12`, the Percent Effect was -4.72%. `Cc1cnn(CC2CN(CC(=O)NCc3ccccn3)CCO2)c1` (stereo not given): the Percent Effect is -3.5%. For the compound `COCCN1CCN(Cc2cccc(C(N)=O)c2)CC1C` (stereo not given), the Percent Effect is -2.01%.

Regarding `Cc1cc(CN(C)C(=O)NCC(C)N2CCc3ccccc32)no1` (stereo not given), the Percent Effect was -2.85%.

Turning to `Cc1c(F)cccc1CN1CCn2nc(CNC(=O)N(C)C)cc2C1`, the Percent Effect was -5.26%.

Take `CC(C)CNC(=O)c1ccc2nnc(C3CCN(S(C)(=O)=O)C3)n2c1` (stereo not given): the Percent Effect was -3.3%. On the same count and under the same terms, to `CCOC(=O)N1CCN(C(=O)c2sc(-c3ccccc3F)nc2C)CC1` belongs -2.12%; to `COCCN1C(=O)CCC12CCN(C(=O)NC(C)C)CC2`, -5.46%.

For a further assay, the target named is T1, Ubiquitin-activating enzyme e1, putative (Leishmania donovani (strain BPK282A1)) (UniProt E9BSI1).
T1 sequence (whole entry): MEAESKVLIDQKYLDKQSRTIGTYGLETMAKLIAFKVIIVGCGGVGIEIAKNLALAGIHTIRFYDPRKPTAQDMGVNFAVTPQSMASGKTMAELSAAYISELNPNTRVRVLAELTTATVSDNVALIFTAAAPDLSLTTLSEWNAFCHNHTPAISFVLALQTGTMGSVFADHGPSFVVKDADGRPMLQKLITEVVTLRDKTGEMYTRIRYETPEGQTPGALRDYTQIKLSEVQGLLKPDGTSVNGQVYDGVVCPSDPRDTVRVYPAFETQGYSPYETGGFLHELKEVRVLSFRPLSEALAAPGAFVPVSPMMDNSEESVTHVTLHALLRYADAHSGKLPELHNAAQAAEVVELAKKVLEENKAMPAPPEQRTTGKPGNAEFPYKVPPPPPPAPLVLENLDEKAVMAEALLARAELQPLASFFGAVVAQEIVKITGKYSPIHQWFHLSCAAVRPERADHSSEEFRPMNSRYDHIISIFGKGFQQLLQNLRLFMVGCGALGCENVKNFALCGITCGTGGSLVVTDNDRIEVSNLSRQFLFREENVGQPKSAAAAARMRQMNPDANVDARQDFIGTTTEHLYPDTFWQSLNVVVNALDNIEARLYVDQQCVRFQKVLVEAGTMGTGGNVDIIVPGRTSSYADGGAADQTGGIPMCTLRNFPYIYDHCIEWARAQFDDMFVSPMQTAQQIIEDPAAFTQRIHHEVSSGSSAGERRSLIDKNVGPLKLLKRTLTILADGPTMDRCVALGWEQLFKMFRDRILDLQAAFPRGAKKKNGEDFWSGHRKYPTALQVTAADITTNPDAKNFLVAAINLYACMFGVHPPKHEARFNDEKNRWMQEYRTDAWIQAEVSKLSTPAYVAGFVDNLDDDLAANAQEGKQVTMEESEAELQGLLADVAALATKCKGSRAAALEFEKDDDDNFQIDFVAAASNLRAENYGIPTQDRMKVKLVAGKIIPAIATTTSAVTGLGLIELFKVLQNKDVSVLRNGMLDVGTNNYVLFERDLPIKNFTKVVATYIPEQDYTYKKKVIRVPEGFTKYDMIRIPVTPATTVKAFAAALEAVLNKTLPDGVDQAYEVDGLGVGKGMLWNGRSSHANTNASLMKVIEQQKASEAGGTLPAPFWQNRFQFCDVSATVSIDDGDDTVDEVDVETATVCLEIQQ
The assay can be described thus: Leishmania donovani Ubiquitin Activating Enzyme (LdE1). The format is functional. Also on record: scale not given: direction of the effect not stated beside the values. The following applies: 30 µM.
Take `CC(C)NC(=O)[C@@H](NC(=O)N1CCN(c2ccc(Cl)cc2)CC1)C(C)C`: the Percent Effect is -5.41%.

In the case of `CC(C)NC(=O)N1CCC2(C1)CN(c1ccsc1)C(=O)CN2C` (stereo not given), the Percent Effect worked out at 9.09%.

As for `Cc1csc(Nc2nccnc2C2CCCN2C(=O)C(C)C)n1` (stereo not given), the Percent Effect is 14.7%. For `CS(=O)(=O)NCc1ncn2c1CN(C(=O)CC1CCCC1)CCC2`, the Percent Effect was -1.3%. Still for that read-out and setting: to `c1ccc(CCNC2CCc3ncnn3C2)nc1` (stereo not given) belongs 18.2%; to `CS(=O)(=O)N1Cc2ccccc2C2(CCN(C(=O)c3ccno3)CC2)C1`, 19.5%; to `c1ccc(-n2ncc(CNC3CCc4ncnn4C3)n2)cc1` (stereo not given), 10.3%. Regarding `O=C(NCCn1ccnc1)N1CCN(c2nccs2)CC1`, the Percent Effect was 15.6%.

On to `CCN1CCO[C@]2(CCC[C@H]2COCc2csc(C)n2)C1`, for which the Percent Effect is -1.3%. Same read-out and setting: the figure for `O=C(NCCCn1ccnc1)N1CCN(c2cccs2)CC1` is -10.4%. Take `CC1CN(CC2CCCCC2)CCN1c1ccc2nncn2n1` (stereo not given): the Percent Effect was 15.4%. As for `CC(Cn1cccn1)NC(=O)NCc1cccs1` (stereo not given), the Percent Effect was -66.7%.

Take `CCn1nc(C)c(CCNC(=O)C2CCCN(CC(N)=O)C2)c1C` (stereo not given): the Percent Effect is 8.11%. In the case of `CCn1ccnc1CNCC1CCCN1c1cccnn1` (stereo not given), the Percent Effect was 2.67%. The same measure, in the same setting: to `CCC(=O)N(C)CC(=O)Nc1ccc(Br)cn1` belongs 2.67%; to `Cn1ccc(CN2CCCC2c2ccc3c(c2)OCCCO3)cc1=O` (stereo not given), 7.69%; to `CCOc1ccc2[nH]c(=O)c(CN3CCC(O)CC3)cc2c1`, 5.41%. The same measure, in the same setting: to `c1ncn(CC2CN(Cc3noc(C4CC4)n3)CCO2)n1` (stereo not given) belongs 2.67%; to `Cc1cccc(CN2C[C@@H]3CN(C(=O)[C@H]4CCCO4)C[C@@H]3C2=O)c1`, 24.7%; to `CS(=O)(=O)c1cccc(C(N)c2ccc(F)c(F)c2)c1` (stereo not given), 5.33%. For the compound `CN1CCC/C1=N\S(=O)(=O)c1ccc(NC(=O)c2cccs2)cc1`, the Percent Effect was found to be 15.6%. As to `CC(NC(=O)NCCCn1cncn1)c1ccccc1Cl` (stereo not given), the Percent Effect is 10.7%. Regarding `Cn1cnc2c1CCN(Cc1csc(-c3ccsc3)n1)C2`, the Percent Effect came to 0%. Turning to `c1ncn(CC2CCCN2Cc2cn3ccsc3n2)n1` (stereo not given), the Percent Effect is 5.13%. For the compound `Cn1cc(C(=O)N2CCCC(Cc3nccs3)C2)cn1` (stereo not given), the Percent Effect came to 12%. Take `CCc1nc(C)c(C(=O)NCCN2CCN(C(C)=O)CC2)s1`: the Percent Effect was 10.4%. As to `COCCO[C@H]1CCN(C(=O)c2cc(C)on2)[C@H]1Cc1ccccc1`, the Percent Effect stood at 11.7%. On the same count and under the same terms, to `O=C(NCCc1ccccc1)C1CCCN(c2ccc3nncn3n2)C1` (stereo not given) belongs 2.7%. Still for that read-out and setting: the figure for `CCn1cc(NC(=O)NCc2ccc(CN3CCOCC3)cc2)cn1` is 13%; for `CN(C)CCN1C(=O)CCC12CCN(C(=O)c1cccnc1)CC2` it is 3.9%.

As to `Cc1ccc(NC(=O)N2C[C@H]3CC[C@@H]2CN(Cc2cscn2)C3)cc1`, the Percent Effect turned out to be 2.7%. Still for that read-out and setting: the figure for `Cc1cc(NC(=O)CN2CCCC2c2noc(C(C)C)n2)n(C)n1` (stereo not given) is -42.7%; for `CC(C)CCN(C)C(=O)c1nc(S(C)(=O)=O)n2ccccc12` it is 12.8%; for `Cc1cnn(CC2CN(CC(=O)NCc3ccccn3)CCO2)c1` (stereo not given) it is 8%. Consider `COCCN1CCN(Cc2cccc(C(N)=O)c2)CC1C` (stereo not given), for which the Percent Effect stood at 29.3%.

With `Cc1cc(CN(C)C(=O)NCC(C)N2CCc3ccccc32)no1` (stereo not given), the Percent Effect is -2.6%.

As to `Cc1c(F)cccc1CN1CCn2nc(CNC(=O)N(C)C)cc2C1`, the Percent Effect is 10.8%. Turning to `CC(C)CNC(=O)c1ccc2nnc(C3CCN(S(C)(=O)=O)C3)n2c1` (stereo not given), the Percent Effect is -3.9%. Still for that read-out and setting: to `CCOC(=O)N1CCN(C(=O)c2sc(-c3ccccc3F)nc2C)CC1` belongs 5.41%.

On to `COCCN1C(=O)CCC12CCN(C(=O)NC(C)C)CC2`, for which the Percent Effect was found to be 3.9%.
